Screening results deposited in PubChem by National Center for Advancing Translational Sciences (NCATS).
The list is not random: actives were taken first. Their share in the collection is about 17%.
HT1080 IDH1KD tx: kills HT-1080 cells with IDH1 knockdown. HT-1080 IDH1 knockdown viability, ATP luminescence, 48 h. Potency, µM (series often up to 46.1 µM), without a hit: at the top dose activity, negative = toxicity, usual class: cytotoxic. 360,000 compounds, 2% hits;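 note: 0% = DMSO wells and -100% = cell-free medium wells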
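In this qHTS, HT-1080 cells depleted of IDH1 are exposed for 48 h at 37 °C to compound titrations. Toxicity is scored from CellTiter-Glo luminescence, with DMSO as full viability and medium alone as none.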
TGFb SMAD3 inh: inhibitors of TGF-b signaling; 410,000 compounds, 1.2% hits; Potency, µM (titrated, usually from 46.1 µM), inactives show top-dose activity, negative = inhibition, actives largely listed as inhibitors; HepG2 CAGA-GFP TGF-b/SMAD3 reporter, GFP fluorescence, 18 h; TGF-beta stimulated, 500 pg/mL final; note: % is set by controls: 0 for no effect and ±100 for the full control effect; nearly all actives have a fitted effect of over 65% in size
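Per well, imaged GFP fluorescence of HEPG2 CAGA-GFP cells gives the signal; cells get compound, then TGF-beta (500 pg/mL final), 18 h at 37 degrees C; %Activity versus -TGF-beta and +DMSO controls.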
HT1080-NT tox: kills 2HG-producing HT-1080-NT fibrosarcoma cells. HT-1080-NT fibrosarcoma viability, CellTiter-Glo ATP luminescence, 48 h. Potency, µM (series often up to 46.1 µM), inactives show at the highest dose activity, negative = less viability, most hits filed as cytotoxic. 360,000 compounds, 1.6% hits;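 note: NT is the 2HG producing partner of a matched IDH1 knockdown line; 0% = DMSO-treated cells and -100% = media-only wells without cells; nearly all actives have a fitted effect of over 55% in size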
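Viability of the 2HG-overproducing fibrosarcoma line after 48 hours of compound exposure at 37 degrees C was determined by luminescence with CellTiter-Glo, and concentration-effect curves were then fitted and categorized.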
DT40 TDP1 CPT: DT40-hTDP1 cell growth loss with CPT; Potency, µM (highest dose often 46.2 µM), inactives show at the highest dose activity change, negative = growth inhibition, hits mostly inhibitors; 420,000 compounds, 12% hits; chicken DT40 Tdp1-/-;hTDP1 cells + 20 nM CPT, ATP luminescence, 48 h; note: % is set by controls: 0 for no effect and ±100 for the full control effect; nearly all actives have a fitted effect of over 55% in size
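Cell growth measured by CellTiter-Glo luminescence after a minimum 48 h, 37 C compound exposure with 20 nM CPT in Tdp1-knockout DT40 cells stably expressing hTDP1, seeded 400/well; qHTS titration format.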
HepG2 viability: HepG2 cytotoxicity, counter-screen for TGF-b inhibitors. HepG2 CAGA-GFP viability, ATP luminescence, 18 h. 410,000 compounds, 0.76% hits. Potency, µM (doses to about 46.1 µM), for inactives: at the top dose activity change, negative = cytotoxicity, most hits filed as cytotoxic. AID 588856
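HepG2 CAGA-GFP cells (1000/well, DMEM with 1% FBS) received compound, then TGF-beta at 500 pg/mL final, and were incubated 18 hours at 37 degrees C. Viability was read by CellTiter-Glo luminescence. Media-only wells were set as complete cell-killing and DMSO as no toxicity.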
DT40 TDP1 no CPT: qHTS for Inhibitors of human tyrosyl-DNA phosphodiesterase 1 (TDP1): qHTS in cells in absence of CPT | DT40 Tdp1-/- hTDP1 cells, no CPT, ATP luminescence, 48 h | Potency, µM (series often up to 46.2 µM), without a hit: at the highest dose activity change, negative = growth inhibition, usual class: inhibitors | 420,000 compounds, 15% hits | AID 686978, 2013; note: % is set by controls: 0 for no effect and ±100 for the full control effect; nearly all actives have a fitted effect of over 55% in size
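Seeded 400 DT40-hTDP1 cells/well (vehicle DMSO, no 20 nM CPT); pinned compounds; ≥48 hr at 37 °C; CellTiter-Glo luminescence as viability measure.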
Active calls of the source: *; ? = inconclusive; · = not tested or not shown; [ ] = remark or other dose. Calls come from the whole dose curve; as a rule, active = well fitted curve in the direction sought with a large enough effect; inconclusive = small, poorly fitted or top-dose-only effect, or another doubt; inactive = no such curve, though single readings can be large; an effect the other way counts as inactive or inconclusive. Potency is the fitted concentration of half-maximal effect.

SMILES	HT1080 IDH1KD tx	TGFb SMAD3 inh	HT1080-NT tox	DT40 TDP1 CPT	HepG2 viability	DT40 TDP1 no CPT
COc1cc([N+](=O)[O-])ccc1NC(=O)N1CCC2(CC1)Nc1ccccc1-n1cccc12	·	4.2%	·	?	-10.6%	?
COc1ccc(C(=O)Nc2cc(-c3nn4c(C)nnc4s3)ccc2C)cc1	-7.7%	-1.7%	-14.3%	-25.4%	-19.5%	-16.7%
O=C(O)c1ccc(N/N=C/C2=C(N3CCOCC3)C(=C\c3ccccc3)/CC2)cc1	14.6µM*	?	14.6µM*	?	-39.0%	20.6µM*
COc1ccc(-c2nc(NC(=O)C3CC(=O)N(Cc4ccco4)C3)sc2C)cc1 (stereo not drawn)	-8.9%	?	-5.5%	16.4µM*	-23.3%	11.6µM*
CCCCNc1nccnc1-c1cccc(C=O)c1	21.2%	19.2%	?	18.4µM*	-10.3%	?
Cc1ccc2c(c1Br)C(O)(CC(=O)c1ccc(F)cc1)C(=O)N2 (stereo not drawn)	·	?	·	-16.0%	-30.5%	?
COc1ccc(S(=O)(=O)N2CCc3ccccc32)cc1OC	-2.9%	-11.3%	1.7%	-3.0%	-11.7%	-21.0%
Cc1ccnc(NC(=O)C(Cc2ccccc2)NC(=O)c2ccccc2)c1 (stereo not drawn)	-12.3%	1.5%	-10.3%	?	7.4%	16.4µM*
CCCCCCC(=O)Oc1cccc(C2=CC(=O)CC(C)(C)C2=O)c1	8.6%	17.5%	5.3%	?	-12.2%	-18.2%
O=C(Nc1ccccc1)N(CCCN1CCOCC1)Cc1cc2cc3c(cc2[nH]c1=O)OCCO3	-10.0%	6.3%	-11.8%	?	-24.6%	10.3µM*
O=c1[nH]c(CN2CCCC2)nc2sc3c(c12)CCC3	-0.2%	-2.8%	-0.3%	-28.3%	-0.5%	-1.4%
CCc1nc2cc(C(=O)NC3CCS(=O)(=O)C3)cc(NC(=O)c3ccccc3OC)c2n1C (stereo not drawn)	·	·	·	-3.1%	·	-7.8%
O=C1CCC/C=C\C[C@@H](CC(=O)N(CCO)Cc2ccccc2)C(=O)N[C@H](Cc2c[nH]c3ccccc23)CO1	1.3%	-43.9%	0.2%	?	-15.7%	16.4µM*
COc1ccc(-n2c(C)nnc2SCc2nc(-c3ccc(OC)c(OC)c3)no2)cc1	·	?	·	-24.1%	-3.6%	-23.3%
Cc1ccc(C(C)(C)c2ccc(C)cc2)cc1	·	·	·	2.8%	·	7.8%
COc1cc2nc(Nc3cccc(F)c3)nc(N)c2cc1OC	?	?	?	11.6µM*	-33.8%	5.8µM*
CCc1ccccc1N1C(=O)C2CC=CCC2C1=O (stereo not drawn)	1.7%	-1.0%	0.7%	?	4.1%	16.4µM*
CC(=O)n1cc(N(C(=O)CCl)c2ccccc2)c2ccccc21	2.59µM*	7.08µM*	2.59µM*	0.651µM*	7.08µM*	0.581µM*
CCN(c1ccccc1)S(=O)(=O)c1ccc(C(=O)Nc2ncccc2C)cc1	-1.6%	2.5%	-1.5%	1.3%	1.8%	-10.1%
CCc1ccc(NC(=O)CSc2nc3ccccc3c(=O)n2CCCN2CCC(C)CC2)cc1	20.6µM*	-6.9%	?	?	-14.7%	23.1µM*
CC(=O)c1sc(NC(=O)CCS(=O)(=O)c2ccccc2)nc1C	?	17.8µM*	-8.6%	5.17µM*	-77.6%	5.8µM*
COc1ccc(-c2nc(C)c(CCNC(=O)c3ccco3)s2)cc1	·	-11.7%	·	·	-29.5%	·
COC(=O)CC1Oc2ccccc2-n2cc(-c3ccc(C)cc3)nc21 (stereo not drawn)	·	11.3%	·	5.8µM*	-2.0%	3.26µM*
COc1ccccc1-c1ccc(SCC(=O)NCCc2ccccc2)nn1	6.7%	0.6%	-0.6%	?	-6.0%	23.1µM*
CN(C)CC(=O)Nc1ccc2c(c1)[C@H]1C[C@H](CC(=O)NCc3ccc4c(c3)OCO4)O[C@H](CO)[C@H]1O2	6.0%	-2.3%	15.9%	-3.5%	-40.3%	-15.1%
SMILES	HT1080 IDH1KD tx	TGFb SMAD3 inh	HT1080-NT tox	DT40 TDP1 CPT	HepG2 viability	DT40 TDP1 no CPT
COc1cccc(-c2nc(SCc3ccc(C)cc3)n3[nH]c(=O)cc3n2)c1	·	?	·	18.4µM*	-20.6%	16.4µM*
CCOC(=O)/C(C#N)=C\c1ccc(N2CCN(C/C=C/c3ccccc3)CC2)cc1	-12.7%	-5.8%	-8.5%	?	-38.7%	20.6µM*
CN(C)S(=O)(=O)NC(=O)C1=C(N2CCCC2)COC1=O	-2.1%	4.5%	-0.8%	-5.9%	-1.3%	-9.7%
Cc1ccc(-c2csc(N(CCO)CCCn3c(C(F)(F)F)nc4ccccc43)n2)cc1	-14.6%	?	-14.2%	20.6µM*	-25.2%	?
CN(CCc1ccccc1)C(=O)c1ccc(NC(=O)Cc2ccc(NC(=O)C3CCN(C(=O)C4CCCC4)CC3)cc2)cc1	?	1.5%	-23.2%	16.4µM*	-17.4%	23.1µM*
CN1C(=O)N(CC(=O)Nc2sccc2C(N)=O)C(=O)C12CCCCC2	-2.4%	-11.8%	-3.0%	-10.2%	1.8%	-14.9%
Cc1ccc(N=Cc2c(C)[nH]n(-c3nc4ccccc4[nH]3)c2=O)cc1	3.26µM*	-6.5%	2.91µM*	3.26µM*	0.398µM*	4.11µM*
O=C(NCCS(=O)(=O)NCc1cccnc1)c1ccccc1	0.8%	-1.9%	-0.3%	6.2%	10.8%	-5.8%
O=C(NCCc1ccccc1)C1Cc2c(-c3ccc(Cl)cc3)ccnc2O1 (stereo not drawn)	-21.9%	1.8%	-12.3%	?	-16.3%	?
O=C(CCCn1c(=O)c2cccn2c2cccnc21)NCCc1ccc(Cl)cc1	9.1%	?	26.7%	20.6µM*	11.3%	23.1µM*
CCN(CC)S(=O)(=O)c1ccc(NC(=O)CSc2cccc[n+]2[O-])cc1	9.8%	12.8%	1.6%	-29.0%	10µM*	-13.1%
CC(OC(=O)CCNS(=O)(=O)c1ccccc1)C(=O)Nc1ccc(S(=O)(=O)N2CCCCC2)cc1 (stereo not drawn)	?	?	-5.6%	?	4.8%	-26.7%
O=C(Cn1cnc2c(nnn2Cc2ccc(F)cc2)c1=O)OCc1ccccc1	0.0%	0.6%	-0.3%	?	-31.4%	-23.5%
COc1ccc(Oc2c(Cl)cnn(-c3ccc(F)cc3)c2=O)cc1	?	6.8%	?	?	15.0%	?
